# Source: PubChem BioAssay (Tox21)
# Several values for one entry are separate records, joined by “and”; a condition that tells them apart may be missing. Equal values may be shown once. Inconclusive results are not listed. Where a call stands in place of a potency, no number is given. The source holds several records for some structures; these can differ, active in one and inactive in another. Activity calls are given as the source filed them. Calls follow the shape of the dose curve; as a rule, active = well fitted curve in the direction sought with a large enough effect in the repeat runs; inconclusive = weak or mixed curves; inactive = no such curve, though single readings can be large; an effect the other way counts as inactive or inconclusive.
# Experiments:
# [1] = Caspase-3/7 induction in CHO-K1 cells by small molecules, qHTS cell viability counter screen (AID 1346979); also: nearly all actives have a fitted effect of over 35% in size; also: potency is read from the fitted curve at half-maximal effect
# Procedure, shortened: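 Wild-type CHO-K1 cells were seeded at 1,500 per well, rested 5hr at 37 C, then exposed to compounds in DMSO. After 16hr, CellTiter-Fluor reagent was added and fluorescence read 1hr later as the viability measure.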
# [2] = Caspase-3/7 induction in CHO-K1 cells by small molecules, qHTS assay (AID 1346980); also: nearly all actives have a fitted effect of over 15% in size
# Procedure, shortened: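 Wild-type cells were seeded at 1,500 per well and settled 5 hr at 37 C, 5% CO2, then exposed to DMSO-dissolved compounds for 17 hr. Caspase-Glo 3/7 reagent was added, and luminescence was read after 30min at room temperature.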
# [3] = Caspase-3/7 induction in HepG2 cells by small molecules, qHTS cell viability counter screen (AID 1346981); also: nearly all actives have a fitted effect of over 30% in size; also: potency is read from the fitted curve at half-maximal effect
# Procedure, shortened: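 After a 5-hr attachment period at 37 C and 5% CO2, wild-type HepG2 cells received compounds in DMSO. Sixteen hours later CellTiter-Fluor was dispensed and the fluorescent signal quantified after a further hour.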
# [4] = target: Nuclear receptor subfamily 1 group I member 2 (Homo sapiens) (UniProt O75469); assay: Human pregnane X receptor (PXR) small molecule agonists, qHTS assay (AID 1346982); also: nearly all actives have a fitted effect of over 35% in size; also: potency is read from the fitted curve at half-maximal effect
# Procedure, shortened: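 Tox21 qHTS; PXR-Luc HepG2; compounds pinned from DMSO; 24 hr, 37 C; ONE-Glo luciferase detection, 30 min room temperature.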
# [5] = target: Nuclear receptor subfamily 1 group I member 2 (Rattus norvegicus) (UniProt Q9R1A7); assay: Rat pregnane X receptor (rPXR) activation by small molecules, qHTS assay (AID 1346983); conditions: rPXR luciferase reporter cells, One-Glo luminescence, 24 h; max activation: stronger effect = higher value; also: nearly all actives have a fitted effect of over 20% in size
# Procedure, shortened: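 Cell-based rPXR luciferase reporter assay, 2,000 cells per well, rested 5hr at 37 C before compound addition in DMSO, then 24 hr at 37 C. One-Glo reagent was added and luminescence read after 30 min at room temperature.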
# [6] = target: Nuclear receptor subfamily 1 group I member 2 (Homo sapiens) (UniProt O75469); assay: CYP3A4 induction through human pregnane X receptor (PXR) by small molecules, qHTS assay (AID 1346984); also: nearly all actives have a fitted effect of over 40% in size
# Procedure, shortened: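 Cells (DPX-2; HepG2 with PXR element plus CYP3A4-promoter luciferase) settled 5hr, then were treated 24hr at 37C. A 3hr, 3uM-final Luciferin-IPA step preceded luminescence measurement with One-Glo.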
# [7] = target: Nuclear receptor subfamily 1 group I member 2 (Homo sapiens) (UniProt O75469); assay: Human pregnane X receptor (PXR) activation by small molecules, qHTS assay (AID 1346985); also: nearly all actives have a fitted effect of over 40% in size
# Procedure, shortened: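 DPX-2 cells (HepG2 co-transfected with a PXR response element and a CYP3A4-promoter luciferase construct) were seeded at 2,000 per well, rested 5 hr at 37C, then exposed to DMSO-dissolved compounds for 24 hr. Activation was read as luciferase luminescence.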
# [8] = target: Cytochrome P450 2D6 (Homo sapiens) (UniProt P10635); assay: Cytochrome P450 Family 2 Subfamily D Member 6 (CYP2D6) small molecule antagonists: luciferase reporter qHTS assay (AID 1671196); also: nearly all actives have a fitted effect of over 50% in size; also: potency is read from the fitted curve at half-maximal effect
# Procedure, shortened: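 Room-temperature luminescent CYP2D6 activity assay: compound preincubated 10 min with enzyme–substrate mix, NADPH-initiated reaction 1 h, detection reagent 20 min before reading.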
# [9] = target: Cytochrome P450 2C19 (Homo sapiens) (UniProt P33261); assay: Cytochrome P450 Family 2 Subfamily C Member 19 (CYP2C19) small molecule antagonists: luciferase reporter qHTS assay (AID 1671197); also: nearly all actives have a fitted effect of over 65% in size; also: potency is read from the fitted curve at half-maximal effect
# Procedure, shortened: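 Inhibition of CYP2C19 was scored from loss of luminescence in a P450-Glo proluciferin substrate assay, NADPH-started and run 1 h at 37C, with ketoconazole as positive control.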
# [10] = target: Cytochrome P450 2C9 (Homo sapiens) (UniProt P11712); assay: Cytochrome P450 Family 2 Subfamily C Member 9 (CYP2C9) small molecule antagonists: luciferase reporter qHTS assay (AID 1671198); also: nearly all actives have a fitted effect of over 50% in size; also: potency is read from the fitted curve at half-maximal effect
# Procedure, shortened: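 CYP2C9 activity was measured with a P450-Glo proluciferin substrate. Enzyme–substrate mix was held with compound for 10 min at room temperature, then NADPH regeneration solution was added for 1 h at 37C. Luciferin product was read as luminescence.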
# Sequence of Cytochrome P450 2C9 (Homo sapiens) (P11712 whole entry, looked up): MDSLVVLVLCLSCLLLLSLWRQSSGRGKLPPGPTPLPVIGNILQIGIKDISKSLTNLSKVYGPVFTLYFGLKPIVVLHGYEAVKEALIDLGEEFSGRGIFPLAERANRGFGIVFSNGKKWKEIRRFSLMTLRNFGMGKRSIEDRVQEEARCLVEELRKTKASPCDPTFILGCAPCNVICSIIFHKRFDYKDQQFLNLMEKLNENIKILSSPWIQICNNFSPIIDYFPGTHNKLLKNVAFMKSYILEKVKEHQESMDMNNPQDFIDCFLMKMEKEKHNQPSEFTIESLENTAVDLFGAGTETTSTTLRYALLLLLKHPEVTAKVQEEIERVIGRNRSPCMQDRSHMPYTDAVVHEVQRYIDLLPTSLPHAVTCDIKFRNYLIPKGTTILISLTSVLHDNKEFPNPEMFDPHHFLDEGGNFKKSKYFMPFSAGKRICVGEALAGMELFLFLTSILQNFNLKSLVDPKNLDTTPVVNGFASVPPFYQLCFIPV
# Sequence of Cytochrome P450 2C19 (Homo sapiens) (P33261 whole entry, looked up): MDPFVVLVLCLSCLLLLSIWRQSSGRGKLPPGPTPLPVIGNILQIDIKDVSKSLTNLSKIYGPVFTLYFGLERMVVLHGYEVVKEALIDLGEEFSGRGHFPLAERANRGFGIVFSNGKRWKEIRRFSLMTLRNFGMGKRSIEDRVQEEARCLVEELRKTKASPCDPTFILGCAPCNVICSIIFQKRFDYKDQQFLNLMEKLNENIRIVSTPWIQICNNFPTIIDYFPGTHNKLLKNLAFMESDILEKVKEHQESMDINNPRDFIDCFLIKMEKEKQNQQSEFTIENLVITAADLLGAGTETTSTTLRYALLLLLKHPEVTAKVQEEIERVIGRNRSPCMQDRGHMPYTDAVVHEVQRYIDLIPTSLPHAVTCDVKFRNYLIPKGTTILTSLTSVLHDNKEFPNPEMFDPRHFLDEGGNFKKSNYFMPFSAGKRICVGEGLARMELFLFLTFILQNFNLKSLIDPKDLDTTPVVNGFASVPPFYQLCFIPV
# Sequence of Nuclear receptor subfamily 1 group I member 2 (Rattus norvegicus) (Q9R1A7 whole entry, looked up): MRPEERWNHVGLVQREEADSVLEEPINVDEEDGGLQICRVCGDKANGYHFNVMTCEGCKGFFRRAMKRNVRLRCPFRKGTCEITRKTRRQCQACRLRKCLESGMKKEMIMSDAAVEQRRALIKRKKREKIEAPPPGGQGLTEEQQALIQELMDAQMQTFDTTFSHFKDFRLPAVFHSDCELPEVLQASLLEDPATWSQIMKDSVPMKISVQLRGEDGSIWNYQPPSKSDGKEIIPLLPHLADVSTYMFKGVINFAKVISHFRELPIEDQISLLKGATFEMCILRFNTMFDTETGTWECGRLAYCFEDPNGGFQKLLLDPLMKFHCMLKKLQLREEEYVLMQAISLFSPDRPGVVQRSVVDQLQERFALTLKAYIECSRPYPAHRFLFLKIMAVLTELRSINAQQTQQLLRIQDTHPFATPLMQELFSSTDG
# Sequence of Cytochrome P450 2D6 (Homo sapiens) (P10635 whole entry, looked up): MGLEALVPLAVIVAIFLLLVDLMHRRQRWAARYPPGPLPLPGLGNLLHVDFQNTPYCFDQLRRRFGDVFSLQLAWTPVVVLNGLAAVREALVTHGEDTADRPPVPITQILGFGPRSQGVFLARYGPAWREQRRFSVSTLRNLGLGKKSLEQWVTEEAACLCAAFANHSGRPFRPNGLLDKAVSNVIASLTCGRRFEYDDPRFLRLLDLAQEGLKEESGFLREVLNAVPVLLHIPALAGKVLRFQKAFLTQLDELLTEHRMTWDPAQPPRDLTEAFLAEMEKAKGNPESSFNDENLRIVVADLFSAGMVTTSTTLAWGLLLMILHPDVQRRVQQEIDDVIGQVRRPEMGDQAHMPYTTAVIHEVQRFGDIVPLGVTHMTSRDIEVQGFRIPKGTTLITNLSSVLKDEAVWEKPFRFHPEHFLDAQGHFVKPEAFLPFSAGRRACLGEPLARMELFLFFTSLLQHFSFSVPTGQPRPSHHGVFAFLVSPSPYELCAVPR
# Sequence of Nuclear receptor subfamily 1 group I member 2 (Homo sapiens) (O75469 whole entry, looked up): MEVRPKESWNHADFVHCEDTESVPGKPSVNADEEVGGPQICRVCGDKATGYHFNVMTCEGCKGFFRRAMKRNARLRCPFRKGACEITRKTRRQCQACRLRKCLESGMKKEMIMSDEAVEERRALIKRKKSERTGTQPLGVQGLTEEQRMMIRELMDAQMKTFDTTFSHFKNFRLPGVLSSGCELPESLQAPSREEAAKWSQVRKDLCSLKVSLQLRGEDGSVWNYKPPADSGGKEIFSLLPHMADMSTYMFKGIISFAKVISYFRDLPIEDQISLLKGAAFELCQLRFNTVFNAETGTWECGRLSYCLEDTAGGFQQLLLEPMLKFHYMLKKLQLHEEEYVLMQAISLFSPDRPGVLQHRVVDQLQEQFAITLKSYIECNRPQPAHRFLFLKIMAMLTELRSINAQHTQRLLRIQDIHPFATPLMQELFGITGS
SMILES,Potency [1],Potency [2],Potency [3],Potency [4],max activation [5],outcome [6],outcome [7],Potency [8],Potency [9],Potency [10]
c1ccc2ccccc2c1,inactive,inactive,inactive,inactive,-0.655% (inactive),inactive,inactive,inactive,inactive,inactive
O=C1CCCCC1,inactive,inactive,inactive,inactive,–,–,–,inactive,74.6 µM (active) and inactive,inactive
C=CC(=O)OCCCCCCCC(C)C,inactive,inactive,inactive,inactive,–,–,–,inactive,inactive,inactive
Cc1cc(=O)[nH]c(C(C)C)n1,inactive,inactive,inactive,inactive,–,–,–,inactive,inactive,inactive
Cn1c([N+](=O)[O-])cnc1COC(N)=O,inactive,inactive,inactive,inactive,–,–,–,inactive,inactive,inactive
CCCCOCCO,inactive,inactive,inactive,inactive,–,–,–,inactive,inactive,inactive
CC1CC(OC(=O)c2ccccc2O)CC(C)(C)C1 (configuration not stated),–,inactive,inactive,inactive,-1.96% (inactive),inactive,inactive,inactive,inactive,inactive and 44.8 µM (active)
CNC[C@H](O)[C@@H](O)[C@H](O)[C@H](O)CO,–,inactive,inactive,inactive,-2.23% (inactive),inactive,inactive,inactive,inactive,–
Clc1cc(Cl)c(Cl)cc1Cl,inactive,inactive,inactive,inactive,–,–,–,inactive,inactive,inactive
Cc1cc(Cc2ccc(N)c(C)c2)ccc1N,inactive,inactive,inactive,61.1 µM (active),–,–,–,–,3.56 µM (active) and 5.03 µM (active),6.33 µM (active) and 25.2 µM (active)
NC(=O)NNc1ccccc1,inactive,inactive,inactive,–,-0.925% (inactive) and 0.997% (inactive),–,–,–,–,–
C=C(C)C(=O)OCC(CC)(COC(=O)C(=C)C)COC(=O)C(=C)C,inactive,inactive,inactive,inactive,–,–,–,16.2 µM (active),3.62 µM (active) and 3.49 µM (active),14.4 µM (active) and 15.6 µM (active)
CC(=O)[C@@]1(O)CC[C@H]2[C@@H]3CCC4=CC(=O)CC[C@]4(C)[C@H]3CC[C@@]21C,–,inactive,inactive,–,–,–,–,–,–,–
O=S(=O)(O)CCS,–,inactive,inactive,inactive,-3.83% (inactive),inactive,inactive,31.3 µM (active) and inactive,inactive,–
COCC(C)O (configuration not stated),inactive,inactive,inactive,inactive,–,–,–,inactive,inactive,inactive
CCCCCCOC(C)=O,inactive,inactive,inactive,inactive,–,–,–,inactive,inactive,inactive
Clc1ccc(Cl)c(Cl)c1Cl,inactive,inactive,inactive,inactive,–,–,–,inactive,49.7 µM (active),inactive
CC(C)(C)C(=O)C1C(=O)c2ccccc2C1=O,27 µM (active) and 43.3 µM (active),inactive,60.5 µM (active),60.5 µM (active) and inactive,–,–,–,inactive,35.3 µM (active) and inactive,22.2 µM (active) and 25.2 µM (active)
CS(=O)(=O)Nc1ccc([N+](=O)[O-])cc1Oc1ccccc1,54.5 µM (active),inactive,54.5 µM (active) and 29.8 µM (active),–,-5.28% (inactive),–,–,–,–,–
O=C(c1ccc(O)cc1)c1ccc(O)cc1O,inactive,inactive,inactive,61.8 µM (active) and 48.6 µM (active),–,–,–,36 µM (active) and 35.6 µM (active),32.1 µM (active) and inactive,inactive

SMILES,Potency [1],Potency [2],Potency [3],Potency [4],max activation [5],outcome [6],outcome [7],Potency [8],Potency [9],Potency [10]
CC(C)(N=C=O)c1cccc(C(C)(C)N=C=O)c1,inactive,inactive,inactive,10.8 µM (active) and 61.1 µM (active),–,–,–,35.3 µM (active),79.1 µM (active) and inactive,inactive
CC1=C(/C=C/C(C)=C/C=C/C(C)=C/CO)C(C)(C)CCC1,69.4 µM (active),inactive,inactive,55.1 µM (active) and 32.3 µM (active),–,–,–,–,50.9 µM (active) and 37.5 µM (active),64.1 µM (active) and 37.5 µM (active)
S=c1nc[nH]c2nc[nH]c12,inactive,inactive,–,inactive,-6.82% (inactive),inactive,–,inactive,69.2 µM (active) and 30.9 µM (active),34.7 µM (active)
CC1=CC[C@H]2C[C@@H]1C2(C)C,inactive,inactive,inactive,inactive,–,–,–,inactive,inactive,inactive
Cc1ccc(C(=O)O)o1,inactive,inactive,inactive,inactive,–,–,–,inactive,inactive,inactive
C=C1CC[C@H](O)CC1=C/C=C1\CCC[C@]2(C)[C@@H]([C@H](C)/C=C/[C@H](C)C(C)C)CC[C@@H]12,54 µM (active) and 48.6 µM (active),–,–,34.1 µM (active) and 30.6 µM (active),-1.33% (inactive),inactive,inactive,–,35.3 µM (active) and 25.2 µM (active),–
COC(=O)c1ccc(C(=O)OC)cc1,780 nM (active) and inactive,inactive,inactive,2.2 µM (active) and inactive,–,–,–,inactive,18.1 µM (active) and inactive,40.5 µM (active) and inactive
NCc1cccc(CN)c1,inactive,inactive,inactive,–,–,–,–,580 nM (active) and 35.6 µM (active),36.6 µM (active) and 31.7 µM (active),36.6 µM (active) and 39.9 µM (active)
CC(=O)CCc1ccccc1,inactive,inactive,inactive,inactive,–,–,–,inactive,81 µM (active) and inactive,inactive
CCCCC(CC)COC(=O)CCCCCCCC(=O)OCC(CC)CCCC (configuration not stated),43.3 µM (active) and inactive,inactive,inactive,24.3 µM (active) and inactive,–,–,–,71 µM (active) and inactive,7.96 µM (active) and inactive,31.7 µM (active) and inactive
O=C(O)c1cc(-c2ccccc2)nc2ccccc12,inactive,inactive,inactive,inactive,–,–,–,–,50.9 µM (active) and inactive,43.9 µM (active)
NCCc1ccc(O)c(O)c1,61.3 µM (active) and inactive,inactive,68.8 µM (active) and inactive,inactive,–,–,–,63.5 µM (active) and inactive,71.2 µM (active) and inactive,inactive
O=[N+]([O-])C(CO)(CO)CO,1.7 µM (active) and inactive,inactive,4.26 µM (active) and inactive,1.35 µM (active) and inactive,–,–,–,inactive,69.9 µM (active) and inactive,79.6 µM (active)
CCCCCCCCC,inactive,inactive,inactive,inactive,–,–,–,inactive,inactive,inactive
O=S(=O)(O)c1cc(S(=O)(=O)O)c2c(N=Nc3ccccc3)c(O)ccc2c1,54.7 µM (active) and 34.4 µM (active),inactive,54.7 µM (active) and 54.5 µM (active),inactive,–,–,–,inactive,71.3 µM (active) and inactive,inactive
CCCCC(CC)COC(C)=O (configuration not stated),inactive,inactive,inactive,inactive,–,–,–,inactive,inactive,inactive
Cc1cc(NS(=O)(=O)c2ccc(N)cc2)no1,–,inactive,inactive,–,–,–,–,–,–,–
CCCCC/C=C\C/C=C\CCCCCCCC(=O)OC,inactive and 61.1 µM (active),inactive,inactive,67.8 µM (active) and 61.1 µM (active),–,–,–,35.6 µM (active),55.8 µM (active) and 11.2 µM (active),35.2 µM (active) and 7.96 µM (active)
O=C(O)c1ccc([N+](=O)[O-])cc1,inactive,inactive,inactive,inactive,–,–,–,inactive,inactive,inactive
C=C(C)C(=O)OCCCCCCCCCCCC,inactive,inactive,inactive,inactive,–,–,–,inactive,inactive,inactive
